# Experimental data published in publication PMC7862700, “An all-to-all approach to the identification of sequence-specific readers for epigenetic DNA modifications on cytosine”.
# Key:
# Experiment in all cases: DAPPL (digital affinity profiling via proximity ligation, sequencing); 10 mM Tris-HCl pH 7.5, 50 mM NaCl, 1 mM DTT, 4% glycerol, room temperature, 30 min; GST-TFs on glutathione beads, 16-mer random dsDNA library, 0.1% formaldehyde crosslink after washing; high values mean tight binding
# FLI1 = target: T1, FLI1 (Homo sapiens, UniProt Q01543 1-452); conditions: protein: recombinant; tags: N-terminal GST; dsDNA, one strand shown
# T1 sequence: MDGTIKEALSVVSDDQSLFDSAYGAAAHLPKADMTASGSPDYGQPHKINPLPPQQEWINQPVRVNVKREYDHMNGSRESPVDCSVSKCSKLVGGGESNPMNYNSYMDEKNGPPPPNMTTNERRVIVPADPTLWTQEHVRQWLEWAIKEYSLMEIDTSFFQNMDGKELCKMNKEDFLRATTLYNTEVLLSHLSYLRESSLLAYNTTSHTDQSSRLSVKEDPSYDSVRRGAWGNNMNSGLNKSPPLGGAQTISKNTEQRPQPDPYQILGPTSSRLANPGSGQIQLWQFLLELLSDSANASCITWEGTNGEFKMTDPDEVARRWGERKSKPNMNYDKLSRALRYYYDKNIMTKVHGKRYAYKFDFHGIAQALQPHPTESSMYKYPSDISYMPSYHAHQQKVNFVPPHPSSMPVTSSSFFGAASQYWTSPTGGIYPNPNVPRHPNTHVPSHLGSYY
# Summary of the method: (§1)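 After expression in yeast as GST fusions, human transcription factors were bound to glutathione beads, DNA-barcoded and mixed with a tag-only sample. The pools were incubated with 200 nmole of a 16-mer random double-stranded DNA library in Tris/NaCl/DTT/glycerol buffer (30 min, room temperature), washed and crosslinked with 0.1% formaldehyde. Proximity ligation with BsaI/T4 ligase ran for 1 h at 37 °C, before PCR amplification and sequencing on an Illumina NextSeq500. Binding signal is a hexamer's read frequency for a factor divided by its frequency for the tag-only sample.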
# ELK1 = target: T2, ELK1 (Homo sapiens, UniProt P19419 1-428); conditions: protein: recombinant; tags: N-terminal GST; dsDNA, one strand shown
# T2 sequence: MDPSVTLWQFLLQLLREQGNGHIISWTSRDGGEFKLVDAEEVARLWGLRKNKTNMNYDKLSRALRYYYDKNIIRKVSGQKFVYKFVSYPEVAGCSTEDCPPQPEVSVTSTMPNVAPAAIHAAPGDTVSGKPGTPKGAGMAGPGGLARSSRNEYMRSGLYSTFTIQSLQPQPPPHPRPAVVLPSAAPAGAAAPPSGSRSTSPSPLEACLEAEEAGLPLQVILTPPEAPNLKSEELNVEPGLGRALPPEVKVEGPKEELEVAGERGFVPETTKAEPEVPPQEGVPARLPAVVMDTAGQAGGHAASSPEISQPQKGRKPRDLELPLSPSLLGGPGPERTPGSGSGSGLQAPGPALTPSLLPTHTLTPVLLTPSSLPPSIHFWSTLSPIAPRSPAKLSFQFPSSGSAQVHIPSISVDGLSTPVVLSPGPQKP
# Summary of the method: as §1
# GABPA = target: T3, GABPA (Homo sapiens, UniProt Q06546 1-454); conditions: protein: recombinant; tags: N-terminal GST; dsDNA, one strand shown
# T3 sequence: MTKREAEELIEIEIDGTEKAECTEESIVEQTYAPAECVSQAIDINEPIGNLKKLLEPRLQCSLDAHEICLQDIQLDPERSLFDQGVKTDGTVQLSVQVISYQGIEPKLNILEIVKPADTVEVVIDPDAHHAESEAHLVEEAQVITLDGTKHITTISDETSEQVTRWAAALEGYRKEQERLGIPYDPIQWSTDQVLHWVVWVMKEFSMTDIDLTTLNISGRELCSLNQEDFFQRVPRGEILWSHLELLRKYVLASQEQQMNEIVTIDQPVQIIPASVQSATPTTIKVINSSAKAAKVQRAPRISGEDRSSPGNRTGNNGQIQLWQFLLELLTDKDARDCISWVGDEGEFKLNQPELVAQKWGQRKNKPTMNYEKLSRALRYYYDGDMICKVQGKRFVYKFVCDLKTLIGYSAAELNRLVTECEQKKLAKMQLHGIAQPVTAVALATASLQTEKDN
# Summary of the method: as §1
# ERG = target: T4, ERG (Homo sapiens, UniProt P11308 1-479); conditions: protein: recombinant; tags: N-terminal GST; dsDNA, one strand shown
# T4 sequence: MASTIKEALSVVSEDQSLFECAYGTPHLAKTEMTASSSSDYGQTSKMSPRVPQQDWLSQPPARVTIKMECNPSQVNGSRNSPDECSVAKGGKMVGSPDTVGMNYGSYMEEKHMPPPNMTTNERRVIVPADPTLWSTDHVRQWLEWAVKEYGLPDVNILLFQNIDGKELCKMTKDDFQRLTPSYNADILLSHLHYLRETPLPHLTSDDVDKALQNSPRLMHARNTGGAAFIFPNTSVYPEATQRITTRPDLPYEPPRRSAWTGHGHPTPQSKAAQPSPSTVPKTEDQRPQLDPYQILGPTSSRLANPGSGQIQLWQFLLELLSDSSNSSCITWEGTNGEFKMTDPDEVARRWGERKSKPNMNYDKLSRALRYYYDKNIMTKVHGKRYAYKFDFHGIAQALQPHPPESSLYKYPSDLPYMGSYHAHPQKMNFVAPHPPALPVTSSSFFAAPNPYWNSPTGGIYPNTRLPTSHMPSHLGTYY
# Summary of the method: as §1
# ELF1 = ELF1 (Homo sapiens, UniProt P32519 1-619); conditions: protein: recombinant; tags: N-terminal GST; dsDNA, one strand shown
# Chain of ELF1 (P32519 whole entry): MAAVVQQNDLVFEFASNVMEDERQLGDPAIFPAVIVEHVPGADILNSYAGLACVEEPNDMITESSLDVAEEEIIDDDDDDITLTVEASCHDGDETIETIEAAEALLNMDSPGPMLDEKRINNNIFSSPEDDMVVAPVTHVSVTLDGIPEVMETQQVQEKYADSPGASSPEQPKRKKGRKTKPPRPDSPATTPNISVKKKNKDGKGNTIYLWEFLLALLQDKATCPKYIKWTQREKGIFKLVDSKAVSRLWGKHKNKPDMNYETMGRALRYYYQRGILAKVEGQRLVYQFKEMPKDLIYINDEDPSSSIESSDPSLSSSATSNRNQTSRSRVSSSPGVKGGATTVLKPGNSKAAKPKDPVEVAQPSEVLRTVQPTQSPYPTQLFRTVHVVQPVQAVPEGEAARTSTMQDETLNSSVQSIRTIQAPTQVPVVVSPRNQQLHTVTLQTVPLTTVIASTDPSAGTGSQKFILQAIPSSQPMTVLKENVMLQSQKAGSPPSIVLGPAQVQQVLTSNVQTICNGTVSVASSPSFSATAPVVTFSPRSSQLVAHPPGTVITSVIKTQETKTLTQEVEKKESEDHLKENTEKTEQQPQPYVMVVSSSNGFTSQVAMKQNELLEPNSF
# Summary of the method: as §1
# EHF = target: T5, EHF (Homo sapiens, UniProt Q9NZC4 1-300); conditions: protein: recombinant; tags: N-terminal GST; dsDNA, one strand shown
# T5 sequence: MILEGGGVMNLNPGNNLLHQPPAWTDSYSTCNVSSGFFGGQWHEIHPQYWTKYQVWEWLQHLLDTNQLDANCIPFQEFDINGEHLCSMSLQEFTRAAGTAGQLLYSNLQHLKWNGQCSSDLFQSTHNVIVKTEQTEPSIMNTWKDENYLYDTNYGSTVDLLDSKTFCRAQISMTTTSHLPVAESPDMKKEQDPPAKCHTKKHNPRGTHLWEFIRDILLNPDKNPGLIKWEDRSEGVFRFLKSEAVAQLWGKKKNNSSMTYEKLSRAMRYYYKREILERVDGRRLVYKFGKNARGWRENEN
# Summary of the method: as §1
# SPI1 = SPI1 (Homo sapiens, UniProt P17947 1-270); conditions: protein: recombinant; tags: N-terminal GST; dsDNA, one strand shown
# Summary of the method: as §1
# SPIB = SPIB (Homo sapiens, UniProt Q01892 1-262); conditions: protein: recombinant; tags: N-terminal GST; dsDNA, one strand shown
# Chain of SPIB (Q01892 whole entry): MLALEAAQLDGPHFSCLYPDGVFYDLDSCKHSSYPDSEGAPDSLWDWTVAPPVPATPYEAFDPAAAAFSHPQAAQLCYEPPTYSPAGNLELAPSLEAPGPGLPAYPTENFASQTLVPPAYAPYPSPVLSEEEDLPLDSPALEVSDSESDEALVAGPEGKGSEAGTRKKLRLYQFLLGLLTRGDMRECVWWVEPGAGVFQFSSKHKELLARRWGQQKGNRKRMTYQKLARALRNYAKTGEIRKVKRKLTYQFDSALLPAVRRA
# Summary of the method: as §1
# ELK3 = target: T6, ELK3 (Homo sapiens, UniProt P41970 1-407); conditions: protein: recombinant; tags: N-terminal GST; dsDNA, one strand shown
# T6 sequence: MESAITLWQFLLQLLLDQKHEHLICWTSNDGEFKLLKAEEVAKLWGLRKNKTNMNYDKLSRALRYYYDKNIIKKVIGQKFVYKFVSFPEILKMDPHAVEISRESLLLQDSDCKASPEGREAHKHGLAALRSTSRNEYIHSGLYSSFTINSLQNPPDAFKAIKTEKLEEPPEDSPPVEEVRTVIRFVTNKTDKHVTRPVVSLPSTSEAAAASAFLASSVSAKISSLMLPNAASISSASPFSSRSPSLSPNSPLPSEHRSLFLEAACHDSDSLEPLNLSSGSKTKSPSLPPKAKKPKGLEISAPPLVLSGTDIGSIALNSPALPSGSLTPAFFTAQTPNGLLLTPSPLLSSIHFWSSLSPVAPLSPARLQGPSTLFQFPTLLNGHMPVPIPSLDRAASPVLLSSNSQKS
# Summary of the method: as §1
# FEV = target: T7, FEV (Homo sapiens, UniProt Q99581 1-238); conditions: protein: recombinant; tags: N-terminal GST; dsDNA, one strand shown
# T7 sequence: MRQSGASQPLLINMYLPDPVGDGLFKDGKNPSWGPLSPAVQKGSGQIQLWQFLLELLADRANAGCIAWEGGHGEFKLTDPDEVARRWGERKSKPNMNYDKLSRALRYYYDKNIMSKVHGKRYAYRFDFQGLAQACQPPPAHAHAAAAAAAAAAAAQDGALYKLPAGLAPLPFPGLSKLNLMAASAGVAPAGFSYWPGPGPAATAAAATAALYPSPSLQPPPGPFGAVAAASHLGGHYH
# Summary of the method: as §1
# ETV5 = ETV5 (Homo sapiens, UniProt P41161 1-510); conditions: protein: recombinant; tags: N-terminal GST; dsDNA, one strand shown
# Chain of ETV5 (P41161 whole entry): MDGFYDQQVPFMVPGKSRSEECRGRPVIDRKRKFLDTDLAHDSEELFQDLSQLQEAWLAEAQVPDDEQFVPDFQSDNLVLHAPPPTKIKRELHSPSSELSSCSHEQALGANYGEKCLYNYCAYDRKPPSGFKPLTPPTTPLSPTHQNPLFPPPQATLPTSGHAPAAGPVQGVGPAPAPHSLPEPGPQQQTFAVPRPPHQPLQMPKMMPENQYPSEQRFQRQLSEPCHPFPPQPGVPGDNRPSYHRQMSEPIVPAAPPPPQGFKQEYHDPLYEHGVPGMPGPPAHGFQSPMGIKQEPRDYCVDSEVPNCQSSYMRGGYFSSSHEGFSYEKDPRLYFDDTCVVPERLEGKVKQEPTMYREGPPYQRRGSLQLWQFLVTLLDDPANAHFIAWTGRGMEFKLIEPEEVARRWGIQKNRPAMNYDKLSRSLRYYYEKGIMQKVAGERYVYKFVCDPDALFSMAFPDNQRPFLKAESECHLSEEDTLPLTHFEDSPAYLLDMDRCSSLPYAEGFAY
# Summary of the method: as §1
# HSF1 = HSF1 (Homo sapiens, UniProt Q00613 1-529); conditions: protein: recombinant; tags: N-terminal GST; chain copies: 3; dsDNA, one strand shown
# Chain of HSF1 (Q00613 whole entry): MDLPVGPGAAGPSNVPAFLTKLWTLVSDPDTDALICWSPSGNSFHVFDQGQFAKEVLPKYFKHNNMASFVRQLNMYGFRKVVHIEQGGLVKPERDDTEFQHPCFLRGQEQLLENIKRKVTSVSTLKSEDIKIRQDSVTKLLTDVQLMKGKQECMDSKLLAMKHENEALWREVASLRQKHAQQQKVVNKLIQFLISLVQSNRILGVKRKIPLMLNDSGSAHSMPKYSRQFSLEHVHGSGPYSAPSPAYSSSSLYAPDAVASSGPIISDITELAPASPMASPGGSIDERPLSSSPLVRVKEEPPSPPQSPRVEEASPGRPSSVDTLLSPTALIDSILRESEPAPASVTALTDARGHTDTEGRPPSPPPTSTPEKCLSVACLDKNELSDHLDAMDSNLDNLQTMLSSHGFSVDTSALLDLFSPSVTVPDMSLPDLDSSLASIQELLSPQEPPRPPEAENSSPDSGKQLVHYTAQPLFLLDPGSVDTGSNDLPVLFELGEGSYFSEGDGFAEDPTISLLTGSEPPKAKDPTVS
# Summary of the method: as §1
# SPIC = target: T8, SPIC (Homo sapiens, UniProt Q8N5J4 1-248); conditions: protein: recombinant; tags: N-terminal GST; dsDNA, one strand shown
# T8 sequence: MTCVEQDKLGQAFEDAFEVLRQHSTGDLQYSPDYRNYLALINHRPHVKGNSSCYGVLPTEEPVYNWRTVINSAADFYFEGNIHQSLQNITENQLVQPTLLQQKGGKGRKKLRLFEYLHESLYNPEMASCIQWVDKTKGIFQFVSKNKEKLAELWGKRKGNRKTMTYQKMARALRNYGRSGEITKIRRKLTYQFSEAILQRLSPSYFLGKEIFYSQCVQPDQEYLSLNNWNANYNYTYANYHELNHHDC
# Summary of the method: as §1
# ELF4 = ELF4 (Homo sapiens, UniProt Q99607 1-663); conditions: protein: recombinant; tags: N-terminal GST; dsDNA, one strand shown
# Chain of ELF4 (Q99607 whole entry): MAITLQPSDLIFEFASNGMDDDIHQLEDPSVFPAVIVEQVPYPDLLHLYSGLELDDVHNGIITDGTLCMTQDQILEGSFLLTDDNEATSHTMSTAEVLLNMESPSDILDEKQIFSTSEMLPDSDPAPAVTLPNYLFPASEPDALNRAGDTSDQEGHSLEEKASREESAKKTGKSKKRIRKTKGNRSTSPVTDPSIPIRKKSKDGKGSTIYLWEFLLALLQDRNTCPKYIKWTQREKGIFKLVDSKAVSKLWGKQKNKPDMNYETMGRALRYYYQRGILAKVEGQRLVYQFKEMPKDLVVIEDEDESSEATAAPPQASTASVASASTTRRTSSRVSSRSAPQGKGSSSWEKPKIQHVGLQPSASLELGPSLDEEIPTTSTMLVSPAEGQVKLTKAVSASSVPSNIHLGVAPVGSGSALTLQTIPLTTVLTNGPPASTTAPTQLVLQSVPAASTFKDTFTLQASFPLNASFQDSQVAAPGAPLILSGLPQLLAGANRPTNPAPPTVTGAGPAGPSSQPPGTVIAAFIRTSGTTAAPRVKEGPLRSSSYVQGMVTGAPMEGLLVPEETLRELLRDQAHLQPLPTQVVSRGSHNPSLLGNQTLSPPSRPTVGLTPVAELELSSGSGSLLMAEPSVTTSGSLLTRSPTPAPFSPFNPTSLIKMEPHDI
# Summary of the method: as §1
# ELK4 = target: T9, ELK4 (Homo sapiens, UniProt P28324-2 1-405); conditions: protein: recombinant; tags: N-terminal GST; dsDNA, one strand shown
# T9 sequence: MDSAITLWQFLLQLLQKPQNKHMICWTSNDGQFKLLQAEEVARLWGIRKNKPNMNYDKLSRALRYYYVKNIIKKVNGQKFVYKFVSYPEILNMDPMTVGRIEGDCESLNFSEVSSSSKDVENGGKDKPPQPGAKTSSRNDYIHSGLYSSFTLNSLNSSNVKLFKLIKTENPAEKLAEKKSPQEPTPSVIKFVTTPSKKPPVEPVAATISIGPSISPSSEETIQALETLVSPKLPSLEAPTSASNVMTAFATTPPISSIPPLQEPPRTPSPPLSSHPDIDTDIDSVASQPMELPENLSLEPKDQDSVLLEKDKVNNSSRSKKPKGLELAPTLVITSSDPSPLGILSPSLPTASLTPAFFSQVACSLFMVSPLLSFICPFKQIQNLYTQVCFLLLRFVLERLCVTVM
# Summary of the method: as §1
# ETV2 = target: T10, ETV2 (Homo sapiens, UniProt O00321 1-342); conditions: protein: recombinant; tags: N-terminal GST; dsDNA, one strand shown
# T10 sequence: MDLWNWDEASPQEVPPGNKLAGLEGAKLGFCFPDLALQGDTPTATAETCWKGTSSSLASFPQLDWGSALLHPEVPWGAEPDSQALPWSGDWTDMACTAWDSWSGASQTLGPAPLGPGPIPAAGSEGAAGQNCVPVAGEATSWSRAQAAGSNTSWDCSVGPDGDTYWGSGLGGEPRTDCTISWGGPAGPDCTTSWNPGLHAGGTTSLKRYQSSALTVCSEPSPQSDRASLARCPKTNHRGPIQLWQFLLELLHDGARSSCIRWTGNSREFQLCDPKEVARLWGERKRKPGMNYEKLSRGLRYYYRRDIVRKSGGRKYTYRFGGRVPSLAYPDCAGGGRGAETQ
# Summary of the method: as §1
# ELF3 = target: T11, ELF3 (Homo sapiens, UniProt P78545 1-371); conditions: protein: recombinant; tags: N-terminal GST; dsDNA, one strand shown
# T11 sequence: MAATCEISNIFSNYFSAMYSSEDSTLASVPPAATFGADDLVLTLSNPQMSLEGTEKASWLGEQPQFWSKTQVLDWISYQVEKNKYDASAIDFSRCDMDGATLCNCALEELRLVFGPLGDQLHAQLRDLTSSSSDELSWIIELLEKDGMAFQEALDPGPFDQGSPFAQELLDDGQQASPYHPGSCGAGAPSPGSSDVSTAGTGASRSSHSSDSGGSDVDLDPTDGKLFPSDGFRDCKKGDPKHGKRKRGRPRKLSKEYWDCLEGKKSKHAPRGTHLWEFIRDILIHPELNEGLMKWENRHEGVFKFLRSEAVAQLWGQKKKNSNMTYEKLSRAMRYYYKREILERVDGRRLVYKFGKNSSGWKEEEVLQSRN
# Summary of the method: as §1
# CRX = CRX (Homo sapiens, UniProt O43186 1-299); conditions: protein: recombinant; tags: N-terminal GST; dsDNA, one strand shown
# Chain of CRX (O43186 whole entry): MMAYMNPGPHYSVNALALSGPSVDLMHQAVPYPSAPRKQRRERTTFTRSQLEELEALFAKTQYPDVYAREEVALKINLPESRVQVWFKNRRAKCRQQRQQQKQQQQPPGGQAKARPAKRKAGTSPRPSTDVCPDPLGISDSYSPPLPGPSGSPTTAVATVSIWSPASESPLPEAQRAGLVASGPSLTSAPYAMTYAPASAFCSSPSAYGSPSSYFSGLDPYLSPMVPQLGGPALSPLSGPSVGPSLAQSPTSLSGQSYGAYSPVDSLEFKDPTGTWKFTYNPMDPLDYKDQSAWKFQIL
# Summary of the method: as §1
# ETV1 = ETV1 (Homo sapiens, UniProt P50549 1-477); conditions: protein: recombinant; tags: N-terminal GST; dsDNA, one strand shown
# Chain of ETV1 (P50549 whole entry): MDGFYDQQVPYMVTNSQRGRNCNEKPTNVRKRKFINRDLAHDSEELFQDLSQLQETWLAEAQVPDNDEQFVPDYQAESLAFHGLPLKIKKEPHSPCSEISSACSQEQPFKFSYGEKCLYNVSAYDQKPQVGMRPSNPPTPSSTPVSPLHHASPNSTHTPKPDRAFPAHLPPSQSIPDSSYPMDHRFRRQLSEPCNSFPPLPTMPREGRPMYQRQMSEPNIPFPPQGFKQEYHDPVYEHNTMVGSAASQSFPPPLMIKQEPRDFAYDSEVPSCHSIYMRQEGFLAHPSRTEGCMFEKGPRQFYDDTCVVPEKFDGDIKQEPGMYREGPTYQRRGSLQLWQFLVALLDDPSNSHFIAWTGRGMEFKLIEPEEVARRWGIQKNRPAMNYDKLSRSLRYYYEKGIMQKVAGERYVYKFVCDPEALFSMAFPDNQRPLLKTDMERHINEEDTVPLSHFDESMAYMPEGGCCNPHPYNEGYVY
# Summary of the method: as §1
sequence,measurement,setting,value
TTTGCT,binding signal,FLI1,"1.25 fold enrichment (6-mer frequency, TF over GST control)"
same,binding signal,ELK1,"1.17 fold enrichment (6-mer frequency, TF over GST control)"
same,binding signal,GABPA,"1.29 fold enrichment (6-mer frequency, TF over GST control)"
same,binding signal,ERG,"1.18 fold enrichment (6-mer frequency, TF over GST control)"
same,binding signal,ELF1,"1.21 fold enrichment (6-mer frequency, TF over GST control)"
same,binding signal,EHF,"1.18 fold enrichment (6-mer frequency, TF over GST control)"
same,binding signal,SPI1,"1.21 fold enrichment (6-mer frequency, TF over GST control)"
same,binding signal,SPIB,"1.24 fold enrichment (6-mer frequency, TF over GST control)"
same,binding signal,ELK3,"1.25 fold enrichment (6-mer frequency, TF over GST control)"
same,binding signal,FEV,"1.16 fold enrichment (6-mer frequency, TF over GST control)"
same,binding signal,ETV5,"1.2 fold enrichment (6-mer frequency, TF over GST control)"
same,binding signal,HSF1,"1.47 fold enrichment (6-mer frequency, TF over GST control)"
same,binding signal,SPIC,"1.22 fold enrichment (6-mer frequency, TF over GST control)"
same,binding signal,ELF4,"1.27 fold enrichment (6-mer frequency, TF over GST control)"
same,binding signal,ELK4,"1.36 fold enrichment (6-mer frequency, TF over GST control)"
same,binding signal,ETV2,"1.39 fold enrichment (6-mer frequency, TF over GST control)"
same,binding signal,ELF3,"1.33 fold enrichment (6-mer frequency, TF over GST control)"
same,binding signal,CRX,"1.45 fold enrichment (6-mer frequency, TF over GST control)"
same,binding signal,ETV1,"1.18 fold enrichment (6-mer frequency, TF over GST control)"
